Test results as given in PubChem BioAssay (NCATS).
Records with an inconclusive call do not appear. Active and inactive are the calls of the source. Calls come from the whole dose curve; as a rule, active = well fitted cell-killing curve with a large enough effect; inconclusive = small, poorly fitted or top-dose-only effect, or effect the other way; inactive = no such curve, though single readings can be large or run the other way.

Test: Quantitative High-Throughput drug screen in 47 multiple myeloma cell lines against the NCATS MIPE library collection: FR4_PLB cell viability assay (AID 1918924; note: nearly all actives have a fitted effect of over 35% in size)
Conditions: FR4_PLB myeloma cells viability, CellTiter-Glo ATP, 48 h; series mostly up to 45.8 µM; viability (% of DMSO control): at the top concentration
How it was run: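 Relative luminescence from CellTiter-Glo served as the viability signal, referenced to DMSO-treated (100%) and cell-free medium (0%) controls. Treatment lasted 48 hours at 37C with 500 cells per well.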
Potency is the fitted concentration of half-maximal effect.

Row | Compound | viability (% of DMSO control) | Potency
1 | C[C@]12CC[C@H](O)CC1=CC[C@H]1[C@H]3CCC(=O)[C@@]3(C)CC[C@@H]12 | 102% (inactive) | –
2 | CC(=O)Nc1ccc(OC[C@](C)(O)C(=O)Nc2ccc([N+](=O)[O-])c(C(F)(F)F)c2)cc1 | 99.4% (inactive) | –
3 | Cc1nc(-c2ccc(-c3ccc(C(=O)N4CCc5cc6c(cc54)C4(CCN(C)CC4)CO6)cc3)c(C)c2)no1 | 94.4% (inactive) | –
4 | CC(C)N(CCNC(=O)CN1CCCC1=O)C(C)C | 127% (inactive) | –
5 | O=C(NCC1CCOCC1)c1cnc(Nc2ccc(Cl)cc2Cl)nc1C(F)(F)F | – | 14.8 µM (active)
6 | Cc1[nH]nc2ccc(-c3cncc(OC[C@@H](N)Cc4c[nH]c5ccccc45)c3)cc12 | – | 0.833 µM (active)
7 | COc1ccc2c(c1)[C@]13CCCCC1C(C2)N(C)CC3 (some centres not stated) | 97% (inactive) | –
8 | CC(C)(O)C(=O)Nc1ccc([N+](=O)[O-])c(C(F)(F)F)c1 | 92.5% (inactive) | –
9 | CCOC(=O)Nc1ccc(NCc2ccc(F)cc2)cc1N | 107% (inactive) | –
10 | NC1=NC(=O)N2CC12 (configuration not stated) | 135% (inactive) | –
11 | C[C@@H]1[C@H](O)[C@@H](C)C=CC=CCCC=CC=CC=CC=C[C@H](O[C@H]2O[C@@H](C)[C@H](O)[C@@H](N)[C@@H]2O)CC2O[C@](O)(C[C@@H](O)[C@H](O)CC[C@@H](O)C[C@@H](O)C[C@@H](O)CC(=O)O[C@H]1C)C[C@H](O)[C@H]2C(=O)O | 109% (inactive) | –
12 | COc1cc2cc(c1Cl)N(C)C(=O)C[C@H](OC(=O)C(C)C)[C@]1(C)O[C@H]1[C@H](C)[C@@H]1C[C@@](O)(NC(=O)O1)[C@H](OC)C=CC=C(C)C2 | 32.4% (inactive) | –
13 | CO[C@H]1CCC(O[C@H]2C[C@H]([C@]3(C)CC[C@]4(C[C@H](O)[C@@H](C)[C@@H]([C@@H](C)C=C(C)C(=O)[C@H](C)C[C@H](C)C(=O)O)O4)O3)O[C@]3(O[C@@H]([C@H]4O[C@@](O)(CO)[C@H](C)C[C@H]4C)C[C@H]3C)[C@H]2C)O[C@H]1C (some centres not stated) | – | 3.72 µM (active)
14 | O=C(Nc1ccncc1)C(=O)c1cn(Cc2ccc(Cl)cc2)c2ccccc12 | – | 0.0166 µM (active)
15 | CC(=CCCC1=CCC(C2=CC(=O)OC2O)OC1O)CCC1=C(C)CCCC1(C)C (configuration not stated) | 118% (inactive) | –
16 | C#C[C@]1(O)C=C[C@@H]2[C@@H]3CCC4=CC(=O)CC[C@@H]4[C@H]3CC[C@@]21CC | 113% (inactive) | –
17 | O=C(O)CNC(=O)c1c(O)c2ccccc2n(Cc2ccccc2)c1=O | 116% (inactive) | –

Test: Quantitative High-Throughput drug screen in 47 multiple myeloma cell lines against the NCATS MIPE library collection: Delta47_JCRB cell viability assay (AID 1918925; note: nearly all actives have a fitted effect of over 45% in size)
Conditions: Delta47 myeloma viability, CellTiter-Glo ATP, 48 h; series mostly up to 45.8 µM; viability (% of DMSO): at the top concentration
How it was run: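 We plated 500 myeloma cells per well, pinned in MIPE 4.0 compounds, and incubated for 48 hours at 37C. ATP was then quantified with CellTiter-Glo, with DMSO and media-only wells defining 100% and 0%.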

Row | Compound | viability (% of DMSO) | Potency
18 | CC(N[C@H]1C[C@H]1c1ccccc1)c1ccc2c(c1)OCCO2 (some centres not stated) | 125% (inactive) | –
19 | N=c1c2c(-c3ccccc3)c(-c3ccccc3)n(Cc3ccccc3)c2ncn1C1CCC(O)CC1 (configuration not stated) | – | 0.166 µM (active)
20 | CC(C)[C@H]1C(=O)N[C@H](CO)Cc2c[nH]c3cccc(c23)N1C | 94.3% (inactive) | –
21 | Cc1ccccc1-n1c(Cn2ncc3c(N)ncnc32)nc2cccc(C)c2c1=O | – | 0.209 µM (active)
22 | CC(C)N(CCNC(=O)CN1CCCC1=O)C(C)C | 103% (inactive) | –
23 | O=C(NCC1CCOCC1)c1cnc(Nc2ccc(Cl)cc2Cl)nc1C(F)(F)F | – | 7.43 µM (active)
24 | COc1ccc(C(=O)c2c(C)n(CCN3CCOCC3)c3cc(I)ccc23)cc1 | – | 16.6 µM (active)
25 | Cc1[nH]nc2ccc(-c3cncc(OC[C@@H](N)Cc4c[nH]c5ccccc45)c3)cc12 | – | 0.209 µM (active)
26 | CCN1C[C@]2(OC(=O)c3ccccc3NC(C)=O)CC[C@H](OC)[C@@]34[C@H]5CC6[C@@H](OC)C[C@](O)(C(C[C@@H]23)[C@@H]14)[C@@]5(O)[C@@H]6OC | 109% (inactive) | –
27 | CC(C)(O)C(=O)Nc1ccc([N+](=O)[O-])c(C(F)(F)F)c1 | – | 7.43 µM (active)
28 | CCOC(=O)Nc1ccc(NCc2ccc(F)cc2)cc1N | – | 7.43 µM (active)
29 | COC1=C[C@@H]2[C@@H]3Cc4ccc(OC)c(O)c4[C@]2(CCN3C)CC1=O | – | 3.32 µM (active)
30 | NC1=NC(=O)N2CC12 (configuration not stated) | – | 10.5 µM (active)
31 | CCN(CC)C(=O)c1ccc(C2=CC3(CCNCC3)Oc3cccc(O)c32)cc1 | 112% (inactive) | –
32 | Clc1ccccc1C(c1ccccc1)(c1ccccc1)n1cccn1 | 134% (inactive) | –
33 | COc1cc2cc(c1Cl)N(C)C(=O)C[C@H](OC(=O)C(C)C)[C@]1(C)O[C@H]1[C@H](C)[C@@H]1C[C@@](O)(NC(=O)O1)[C@H](OC)C=CC=C(C)C2 | 6.14% (inactive) | –
34 | CO[C@H]1CCC(O[C@H]2C[C@H]([C@]3(C)CC[C@]4(C[C@H](O)[C@@H](C)[C@@H]([C@@H](C)C=C(C)C(=O)[C@H](C)C[C@H](C)C(=O)O)O4)O3)O[C@]3(O[C@@H]([C@H]4O[C@@](O)(CO)[C@H](C)C[C@H]4C)C[C@H]3C)[C@H]2C)O[C@H]1C (some centres not stated) | – | 1.18 µM (active)
35 | O=C(Nc1ccncc1)C(=O)c1cn(Cc2ccc(Cl)cc2)c2ccccc12 | – | 0.0166 µM (active)
36 | CC(=CCCC1=CCC(C2=CC(=O)OC2O)OC1O)CCC1=C(C)CCCC1(C)C (configuration not stated) | 109% (inactive) | –
37 | O=C(O)CNC(=O)c1c(O)c2ccccc2n(Cc2ccccc2)c1=O | 134% (inactive) | –
